Among the data in the OligoGym collection are sensor-assay potency score (higher = more potent) values, retold here.
Note: reference of the scale not given here.

For the first test, the target named is LRRC15. The experiment in a line: pooled miR-30 sensor sort-seq; sequence = guide strand. The conditions noted are these: shRNA.
As to TTCTTCTCAATCCTCAGGGCGA, the sensor-assay potency score (higher = more potent) is -1.09. Turning to TTCTTGCAGCAGCAACAGCCGA, the sensor-assay potency score (higher = more potent) is -1.7. Still for that read-out and setting: for TTGTTGGACAGGTAGAGTCTCT the value was -0.632.

On to AACAGCAACGTTGACATTGATG, for which the sensor-assay potency score (higher = more potent) is -1.31. Same read-out and setting: for TAGTCAGATCAGTGTAGTCTTC the value was -1.03; for TTGAGTTCAGTGATGTGCGTGT, 0.975. The same measure, in the same setting: next, TTGCTGAAGACATTGTCGGGTA: 0.015.

Turning to TAACCTAGGCTGGTTGAGCAGG, the sensor-assay potency score (higher = more potent) was -0.94. Still for that read-out and setting: for TTGGACAGGTAGAGTCTCTGGA the value was 0.0615; for TTGAGCAGGAGCCAGTTGCGGA, -0.932; for TCTTGCAGCAGCAACAGCCGAC, -0.387.

A further test addresses LRRC19. The test is described as above. The conditions noted are these: shRNA.
Regarding TTGATTATGAGGACTCAGCAAA, the sensor-assay potency score (higher = more potent) is -0.795. Take TAACTGTCAACTACCGAGGAGT: the sensor-assay potency score (higher = more potent) is -0.999. Same read-out and setting: for TTTGATATTGTAGCTCTGCAGG the value was -1.09.

With TTCTGCTTCATGCTCTTCCAGG, the sensor-assay potency score (higher = more potent) was -0.767.

Sequence TATGTCTGTAGAACTCTTGTGT showed a sensor-assay potency score (higher = more potent) of 0.236.

TATAGTAACATCTTTCTTGATA: the sensor-assay potency score (higher = more potent) is -0.839.

Consider TATGTAACTGTCAACTACCGAG, for which the sensor-assay potency score (higher = more potent) is -0.747. Still for that read-out and setting: for TTATGTAAGATAGTAACCTTGT the value was 0.182; for TTACTGTATTTGAACCTGCTTG, -0.499.

As to TTCATGAATAATTTAGACCTTT, the sensor-assay potency score (higher = more potent) is -0.134. Same read-out and setting: for TAAACTGTAGTGATCCTGCATT the value was -0.636.

The target in another test is LRRC1. Described as above. The conditions noted are these: shRNA.
TTTCTGTAAGAACTAACTCAGT: the sensor-assay potency score (higher = more potent) is -0.926. Same read-out and setting: next, TAGCTGGAAAAATTGCTCGGGC: -0.498. Same read-out and setting: for TTTTGTTTGAGTCCAGTCCTTT the value was -0.559. On the same count and under the same terms, next, TAGTTTTCCAATGCCATCCGGA: -0.337; TTTTCTGTAAGAACTAACTCAG: -0.115. TTTCGTAATTTGACTAGCTGGA: the sensor-assay potency score (higher = more potent) was 0.0536. The same measure, in the same setting: for TTGCCTGTGACACCTCTGCAGG the value was -1.09; for TCTCTTGACAAGTAGGTTCAGA, -0.443; for TTGACAGCACGCTCGTTCCAGG, -1.01.

TTCTAGTCTTCGCAGCTGGGTA: the sensor-assay potency score (higher = more potent) is -0.92.

On to TTCTTCTAGTCTTCGCAGCTGG, for which the sensor-assay potency score (higher = more potent) is -0.37. On to TCTGTTGACAGCACGCTCGTTC, for which the sensor-assay potency score (higher = more potent) came to 0.237.

The target in the next test is LRRC45. Described as above. The conditions noted are these: shRNA.
As to AATAGTCTCCATCAAGTCGAGG, the sensor-assay potency score (higher = more potent) was -1.73.

Turning to TTGAGAGCGTTGATGATGGAGT, the sensor-assay potency score (higher = more potent) was -0.215. Still for that read-out and setting: for TTATCAATAGTCTCCATCAAGT the value was -1.42; for TGACTGATCTGGTTGTTGCGGA, 0.13; for TTGGCAGCAGACAAGTCTCTGA, -0.793. Same read-out and setting: next, TGACATGCTGGTCATCTCCTGC: -0.943.
